Screen size: about 1,200 compounds; fewer than 10 were called active. Not all results are given here. Unmarked numbers belong to inactive results. The call rests on the fitted dose curve; in most records, active means well fitted curve in the direction sought with a large enough effect; inconclusive means small, poorly fitted or top-dose-only effect, or another doubt; inactive means no such curve, though single readings can be large or run the other way.
Assay: Confirmatory qHTS assay for inhibitors of Activation Induced Cytidine Deaminase (AID): UDG signals; further: 0% is about no effect
Settings: UDG coupled enzyme activity counter-screen; series mostly up to 115 µM; activity change, negative = inhibition: at the top concentration
Excerpt: Assay Provider (PI) Patricia Gearhart Ph.D.
National Institute on Aging
National Institute of Health (NIH), Bethesda, MD
Assay Provider (PI) Rahul Kohli Ph.D.
Perelman School of Medicine
University of Pennsylvania, Philadelphia, PA
Activation-Induced Deaminase (AID) is a cytosine deaminase which converts cytosine into uracil within stretches of ssDNA. The presence of uracil in DNA initiates a cascade of mutagenic DNA repair to introduce point mutations and DNA double strand breaks. Specific targeting of AID to the immunoglobulin heavy chain loci (Igh) promotes mutagenesis in the antibody variable region for somatic hypermutation (SHM) or switch regions leading to class switch recombination (CSR). However, AID also plays a role in accumulating unnecessary mutations across the genome. Mis-targeting of AID results in the initiation of tumor development and leads to greater drug resistance among cancer cells when continually expressed. To identify an AID inhibitor, a small molecule library will be screened in collaboration with NCATS core facility at NIH. To confirm biological function, inhibitors will be examined in an in vitro murine B-cell activation assay and subsequent secondary validation screens. Top molecules will be further screened to identify inhibitory efficacy against a wild type primary splenocytes assay. Using these approaches, we hope to identify a small molecule with great efficacy and low toxicity for use as a molecular probe to further characterize AID's intricacies, or even as a therapeutic.
A FRET based analysis of cytosine deamination, was developed to identify potential inhibitors of AID catalytic activity. This screen has two signal output, Read 1 evaluates the AID inhibition response. The second readout (Read 2) evaluates UDG response and is uses as a counterscreen to exclude false positive inhibitors. Inhibition in AID and inactivity in the UDG signal is the desired outcome for this assay.
SEQUENCE No. (e.g., 1, 2, 3, etc.); […] (e.g., Cells, Incubation, Reagent, etc.); VALUE; DESCRIPTION
1a; Reagent; 3 uL; [4/3x] 1 uM AID/2.67 U/mL UDG
1b; Reagent; 3 uL; 2 U/mL UDG
1c; Reagent; 3 uL; 1 uM AID
2a; Compound; 46 nL; Follow-up plates (0.64 uM - 10 mM)
2b; Control; 46 nL; ATA ([…] - 10 mM)
3; Time; 10 min; incubation at room temperature
5; Time; 4 hr; incubation at room temperature
6; Reagent; 4 uL; [2x] 250 mM NaOH
7; Time; 15 sec; centrifuge at 1000 rpm
8; Time; 30 min; incubation at room temperature
9a; Detection; fluorescence (Read 1: AID); EnVision (PerkinElmer) plate reader, 540 excitation and 590 emission filters
9b; Detection; fluorescence (Read 2: UDG); EnVision (PerkinElmer) plate reader, 560 excitation and 665 emission filters
NOTES (numbers refer to sequence above)
1a; Reagents were dispensed in a medium-binding black solid-bottom Greiner plates (789176F) using a BioRptr liquid dispenser. Dispense 3 uL of [4/3x] 1 uM AID (provided by Kohli lab) and [4/3x] 2 U/mL UDG (NEB M0280L) into columns 1, 2, 5 to 48.
1b; Dispense 3 uL of [4/3x] 2 U/mL UDG into column 3.
1c; Dispense 3 uL of [4/3x] 1 uM AID into column 4.
2a; Compound (7-points [uM]: 0.64; 3.2; 16; 80; 400; 2,000; 10,000; […]) double pin-transferred (Dip Factor = 2) using the Kalypsys (Wako USA) pintool equipped with a 1536 pinhead for a final concentration range of 7.32 nM - 114 uM.
2b; 10 mM Aurintricarboxylic Acid (Sigma A1895) (ATA, 8-point, n = 2, 1:2.5 dilution in column 2) double pin-transferred (Dip Factor = 2) using the Kalypsys (Wako USA) pintool equipped with a 1536 pinhead for a [final] range of 186 nM - 114 uM.
3; Room temperature incubation.
4; Dispense 1 uL of substrate mixture from the Kohli lab [4x] […] DJC20 and [4x] 250 nM DJC23 into columns 1 to 48 .
5; Room temperature incubation.
6; Dispense 4 uL of substrate mixture [2x] 250 mM NaOH into columns 1 to 48.
7; Centrifugation step to remove bubbles.
8; Room temperature incubation
9a; Fluorescence signal (column label AID) was read using the EnVision plate reader. […]

Going from O=C(CCS(=O)(=O)c1nc(-c2cccs2)cc(C(F)(F)F)n1)Nc1ccc(OC(F)(F)F)cc1 to COc1ccc(Nc2cc(C)c3cc(NC(=O)COc4cccc(C)c4)ccc3n2)cc1, the “activity change, negative = inhibition” value falls from 0.452% to -15.8%.

Going from CCc1ccc(C(c2ccccc2)c2c(C)[nH]c3ccccc23)s1 (stereo not drawn) to Cc1ccc(C(=O)c2cn(Cc3ccccc3)c3ccccc3c2=O)cc1, the “activity change, negative = inhibition” value rises from -1.17% to 0.0583%.

Going from Cc1ccc2c(c1)-c1ncc(C(=O)c3cc(Br)ccc3O)cc1CO2 to Cc1ccc2c(c1)-c1c(cnn1CC(=O)N1CCN(c3cccc(C(F)(F)F)c3)CC1)CO2, the “activity change, negative = inhibition” value falls from -6.67% to -13.8%.

Compared with Cc1ccc(Nc2nnc(-c3ccc(C)c(S(=O)(=O)N4CCN(C)CC4)c3)c3ccccc23)c(C)c1, Cc1cc(C)c(NC(=O)CCCn2c(C)c3cnn(-c4ccccc4)c(=O)c3c2C)c(C)c1 is lower in “activity change, negative = inhibition” value: -0.466% for the first, -9.84% for the second.

Going from CCn1c(=O)c2cc(C(=O)NCCCN(C)Cc3ccccc3)sc2c2ccccc21 to CCc1ccccc1NC(=O)[C@H](Cc1ccccc1)N1Cc2ccccc2C1=O, the “activity change, negative = inhibition” value rises from -13.6% to -5.74%.

Going from COc1ccc(CCNC(=O)c2cc(Nc3cc(C)cc(C)c3)nc3ccccc23)cc1OC to COc1ccc(C(=O)c2cn(Cc3ccccc3F)c3cc4c(cc3c2=O)OCCO4)cc1OC, the “activity change, negative = inhibition” value rises from -13.1% to 5.33%.

Going from Cc1ccc(-c2nc3nc(C)cc(C)n3c2Nc2ccc3c(c2)OCCO3)cc1 to COc1ccc(Cn2cc(C(=O)c3ccc(OC)cc3)c(=O)c3cc4c(cc32)OCCO4)cc1, the “activity change, negative = inhibition” value rises from -7.65% to 2.39%.

Compared with Cc1ccc(C)c(N2CCN(C(=O)c3cc(S(=O)(=O)N4CCCCC4)cn3C)CC2)c1, COc1ccc(-c2cn3c(n2)sc2cc(C(=O)NCCCN4CCCCC4)ccc23)cc1 is higher in “activity change, negative = inhibition” value: -7.73% for the first, -3.99% for the second.

Going from CCOC(=O)c1ccc(-n2c(N)c(C(=O)OC)c3nc4ccccc4nc32)cc1 to Cc1nn(C(=O)c2ccccc2)c(C)c1Sc1ccc(Cl)cc1, the “activity change, negative = inhibition” value rises from -1.19% to -0.373%.

Going from O=C(CC1N=C2c3ccccc3N=C(SCc3ccccc3F)N2C1=O)NCc1ccc2c(c1)OCO2 (stereo not drawn) to O=C(c1cccc(Cl)c1)N(Cc1ccco1)Cc1ccccc1Cl, the “activity change, negative = inhibition” value falls from 1.74% to -2.38%.

Going from Cc1ccc(C)c(NC(=O)CSc2nccn2-c2cccc(C)c2C)c1 to Cc1cccc(-c2nnc(SCC(=O)N3CCCc4ccccc43)o2)c1, the “activity change, negative = inhibition” value rises from -9.11% to -1.78%.

Going from Cc1cc(C)c2c(CC(=O)N(Cc3ccc(Cl)cc3)Cc3ccco3)coc2c1 to CCN(C(=O)c1cc2cc3ccc(OC)cc3nc2o1)c1cccc(C)c1, the “activity change, negative = inhibition” value falls from 2.44% to -18.5%.

First: Cc1ccc(N(Cc2cccs2)C(=O)c2ccccc2)cc1
Second: COc1ccc(CCNC(=O)CS(=O)Cc2nc(-c3ccc(C)cc3)oc2C)c(OC)c1 (stereo not drawn)
The “activity change, negative = inhibition” value of the first is higher: -1.63% for the first, -3.01% for the second.

In the case of COc1ccc(Cl)cc1NC(=O)CSc1nc(=O)n(Cc2ccco2)c2c1CCC2, the “activity change, negative = inhibition” value is reported as -1.64%.

For COc1cccc(-c2nc3cc(NC(=O)c4ccc(C)c([N+](=O)[O-])c4)ccc3o2)c1, the outcome was “inactive”.
